# Data reported in PubChem BioAssay AID588763 (NMMLSC, 2011).
# Measured potencies and affinities stand elsewhere. The source made the active and inactive calls. How the calls were made is not given here.
# Biological target: Beta-2 adrenergic receptor (Homo sapiens) (UniProt P07550)
# Experiment: ADRB2 activation measured by internalization – cell-based, FAP fluorogen, flow cytometry, cherry pick 1, dose response (AID 588763)
# Sequence of Beta-2 adrenergic receptor (Homo sapiens) (P07550 whole entry, looked up): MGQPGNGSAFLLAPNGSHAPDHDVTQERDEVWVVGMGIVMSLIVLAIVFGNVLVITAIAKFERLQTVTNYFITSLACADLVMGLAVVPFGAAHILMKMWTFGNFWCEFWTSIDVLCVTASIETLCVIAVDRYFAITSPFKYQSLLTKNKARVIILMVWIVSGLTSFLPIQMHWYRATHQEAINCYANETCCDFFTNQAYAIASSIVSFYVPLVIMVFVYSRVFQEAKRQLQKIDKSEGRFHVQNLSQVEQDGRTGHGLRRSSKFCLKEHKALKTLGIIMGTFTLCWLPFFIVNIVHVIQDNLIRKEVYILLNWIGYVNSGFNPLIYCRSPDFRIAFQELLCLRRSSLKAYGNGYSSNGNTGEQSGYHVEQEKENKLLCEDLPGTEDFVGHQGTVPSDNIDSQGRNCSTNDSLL
row,SMILES,outcome
1,CC(CCc1ccccc1)NC(C)C(O)c1ccc(O)cc1 (stereo not drawn),inactive
2,COc1ccc(OC)c(C(O)C2CCCCN2)c1 (stereo not drawn),inactive
3,COc1ccc(C(O)CNC(C)C)c(F)c1OC (stereo not drawn),inactive
4,CCNCC(O)c1cccc(O)c1 (stereo not drawn),inactive
5,COc1cc(C(O)CNC(C)C)cc(F)c1OC (stereo not drawn),inactive
6,CC(NCc1ccc(Cl)c(Cl)c1)C(O)c1ccccc1 (stereo not drawn),inactive
7,COc1ccc(OC)c2c1CCC1NCCOC21 (stereo not drawn),inactive
8,COc1ccc(OC)c([C@@H](O)[C@H](C)NC(C)(C)C)c1,inactive
